Results reported in PubChem BioAssay (EPA / NIEHS).
Calls of active or inactive are those of the source. Rule for the calls: active = hit-call score of the fitted dose curve at least 0.9, where 1 is the maximum; inactive = score below 0.9.

Key:
[1] = read-out: Interleukin-8 (IL8), CXCL8 (gene 3576); assay: BSK_KF3CT_IL8: BioMAP Diversity Plus: KF3CT Assay for Interleukin-8 (IL8) Biomarker Activity (AID 2284254); conditions: primary human keratinocytes with fibroblasts
Summary of the method: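 Human keratinocyte/foreskin fibroblast co-culture dosed 24 h; IL-8 measured by ELISA relative to DMSO. Parallel cultures stained with SRB for total protein to flag cytotoxicity.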

[2] = read-out: Macrophage Inflammatory Protein-1 Alpha (MIP1a), CCL3 (gene 6348); assay: BSK_IMphg_MIP1a: BioMAP Diversity Plus: IMphg Assay for Macrophage Inflammatory Protein-1 Alpha (MIP1a) Biomarker Activity (AID 2284255); conditions: primary human endothelial cells with macrophages
Summary of the method: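 Co-culture of human venular endothelial cells and macrophages exposed to compounds for 24 h; MIP-1a measured by ELISA relative to DMSO. Cytotoxicity assessed in parallel cultures by sulforhodamine B total-protein staining at 560 nm.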

[3] = read-out: Plasminogen activator inhibitor-1 (PAI1), SERPINE1 (gene 5054); assay: BSK_MyoF_PAI1: BioMAP Diversity Plus: MyoF Assay for Plasminogen activator inhibitor-1 (PAI1) Biomarker Activity (AID 2284256); conditions: primary human lung fibroblasts
Summary of the method: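 Primary human lung fibroblasts treated with chemical for 24 h; PAI-1 levels quantified by ELISA relative to DMSO. Cytotoxicity was assessed in parallel cultures by SRB total-protein staining (0.1% SRB after 10% TCA fixation, 560 nm).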

[4] = read-out: CD69, CD69 (gene 969); assay: BSK_IMphg_CD69: BioMAP Diversity Plus: IMphg Assay for CD69 Biomarker Activity (AID 2284257); conditions: primary human endothelial cells with macrophages
Summary of the method: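 Human venular endothelial cells co-cultured with macrophages; CD69 quantified by ELISA 24 h after compound addition. Activity fitted in the positive direction relative to DMSO baseline; cytotoxicity tracked in parallel cultures via SRB total-protein staining.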

[5] = read-out: Eotaxin 3, CCL26 (gene 10344); assay: BSK_BF4T_Eotaxin3: BioMAP Diversity Plus: BF4T Assay for Eotaxin 3 Biomarker Activity (AID 2284258); conditions: primary human bronchial epithelial cells with fibroblasts
Summary of the method: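 Co-culture of human bronchial epithelial cells and dermal fibroblasts, exposed to chemicals for 24 h versus DMSO. Eotaxin-3 quantified by ELISA; cytotoxicity checked in parallel cultures by sulforhodamine B total-protein staining.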

[6] = read-out: Monocyte Chemoattractant Protein-1 (MCP1), CCL2 (gene 6347); assay: BSK_BF4T_MCP1: BioMAP Diversity Plus: BF4T Assay for Monocyte Chemoattractant Protein-1 (MCP1) Biomarker Activity (AID 2284259); conditions: primary human bronchial epithelial cells with fibroblasts
Summary of the method: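 Co-culture of bronchial epithelial cells and dermal fibroblasts dosed with chemical; MCP-1 measured by ELISA 24 h later. Activity fitted in positive direction versus DMSO; cytotoxicity checked by SRB staining in parallel cultures.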

[7] = read-out: Intercellular Adhesion Molecule 1 (ICAM1), ICAM1 (gene 3383); assay: BSK_BF4T_ICAM1: BioMAP Diversity Plus: BF4T Assay for Intercellular Adhesion Molecule 1 (ICAM1) Biomarker Activity (AID 2284260); conditions: primary human bronchial epithelial cells with fibroblasts
Summary of the method: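 Co-culture of human bronchial epithelial cells and dermal fibroblasts exposed 24 h to chemical; cell-surface ICAM-1 quantified by ELISA. Parallel SRB total-protein staining assessed cytotoxicity; activity fitted relative to DMSO.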

[8] = read-out: Interleukin-8 (IL8), CXCL8 (gene 3576); assay: BSK_MyoF_IL8: BioMAP Diversity Plus: MyoF Assay for Interleukin-8 (IL8) Biomarker Activity (AID 2284261); conditions: primary human lung fibroblasts
Summary of the method: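 Human lung fibroblast (MyoF system) cultures dosed for 24 h, then IL-8 measured by ELISA. Response taken relative to DMSO; parallel SRB total-protein staining for cytotoxicity.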

[9] = read-out: CD90, THY1 (gene 7070); assay: BSK_BF4T_CD90: BioMAP Diversity Plus: BF4T Assay for CD90 Biomarker Activity (AID 2284262); conditions: primary human bronchial epithelial cells with fibroblasts
Summary of the method: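 Co-culture of human bronchial epithelial cells and dermal fibroblasts, 24 h compound exposure. Cell-surface CD90 measured by ELISA relative to DMSO; parallel SRB total-protein staining for cytotoxicity.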

[10] = read-out: Interleukin-8 (IL8), CXCL8 (gene 3576); assay: BSK_BF4T_IL8: BioMAP Diversity Plus: BF4T Assay for Interleukin-8 (IL8) Biomarker Activity (AID 2284263); conditions: primary human bronchial epithelial cells with fibroblasts
Summary of the method: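 Human bronchial epithelial cells with dermal fibroblasts co-culture; IL-8 measured by ELISA 24 hours after dosing, fitted vs DMSO. Cytotoxicity tracked in parallel cultures by SRB total-protein staining.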

[11] = read-out: Interleukin-1 alpha (IL1a), IL1A (gene 3552); assay: BSK_BF4T_IL1a: BioMAP Diversity Plus: BF4T Assay for Interleukin-1 alpha (IL1a) Biomarker Activity (AID 2284264); conditions: primary human bronchial epithelial cells with fibroblasts
Summary of the method: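 Human bronchial epithelial cells co-cultured with dermal fibroblasts, dosed and read at 24 h. Secreted/surface IL-1α quantified by ELISA; gain-of-signal fitted relative to DMSO baseline. Parallel SRB total-protein staining tracked cytotoxicity.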

[12] = read-out: Decorin, DCN (gene 1634); assay: BSK_MyoF_Decorin: BioMAP Diversity Plus: MyoF Assay for Decorin Biomarker Activity (AID 2284265); conditions: primary human lung fibroblasts
Summary of the method: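 Human lung fibroblast cultures were dosed for 24 h, and decorin was then measured by ELISA. Parallel cultures were stained with sulforhodamine B for total protein as a cytotoxicity check. Gain of signal was fitted relative to DMSO.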

[13] = read-out: KRT18 (gene 3875); assay: BSK_BF4T_Keratin818: BioMAP Diversity Plus: BF4T Assay for Keratin 818 Biomarker Activity (AID 2284266); conditions: primary human bronchial epithelial cells with fibroblasts
Summary of the method: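 Co-culture of human bronchial epithelial cells and dermal fibroblasts, chemical exposure 24 h. Keratin 8/18 measured by ELISA; positive-direction fit vs DMSO. SRB total protein run in parallel cultures for cytotoxicity.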

[14] = BSK_MyoF_SRB: Viability Assessment in the BioMAP Diversity Plus: MyoF Assay (AID 2284267); conditions: primary human lung fibroblasts;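 note: total protein by SRB absorbance in parallel cultures as cytotoxicity measure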
Summary of the method: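 Human lung fibroblasts dosed with chemical and assessed 24 h later for overt cytotoxicity in parallel cultures. Total protein quantified by sulforhodamine B staining (0.1% SRB after 10% TCA fixation), read at 560 nm, analysed in positive direction versus DMSO baseline.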

[15] = read-out: Matrix Metallopeptidase 1 (MMP1), MMP1 (gene 4312); assay: BSK_MyoF_MMP1: BioMAP Diversity Plus: MyoF Assay for Matrix Metallopeptidase 1 (MMP1) Biomarker Activity (AID 2284268); conditions: primary human lung fibroblasts
Summary of the method: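 Human lung fibroblast primary cells; MMP1 measured by ELISA 24 h after dosing, fitted in the positive direction relative to DMSO. Parallel SRB staining (0.1%, after 10% TCA fixation, 560 nm) assesses overt cytotoxicity.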

[16] = read-out: TIMP metallopeptidase inhibitor 1 (TIMP1), TIMP1 (gene 7076); assay: BSK_MyoF_TIMP1: BioMAP Diversity Plus: MyoF Assay for TIMP metallopeptidase inhibitor 1 (TIMP1) Biomarker Activity (AID 2284269); conditions: primary human lung fibroblasts
Summary of the method: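 ELISA quantified TIMP-1 levels after 24 h dosing of primary human lung fibroblasts, with DMSO as baseline. Parallel SRB total protein staining (0.1% SRB after TCA fixation, 560 nm) flagged overt cytotoxicity.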

[17] = read-out: Matrix Metallopeptidase 1 (MMP1), MMP1 (gene 4312); assay: BSK_BF4T_MMP1: BioMAP Diversity Plus: BF4T Assay for Matrix Metallopeptidase 1 (MMP1) Biomarker Activity (AID 2284270); conditions: primary human bronchial epithelial cells with fibroblasts
Summary of the method: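 Co-culture of human bronchial epithelial cells and dermal fibroblasts; MMP-1 levels measured by ELISA 24 hours after chemical dosing, relative to DMSO. Cytotoxicity checked in parallel cultures by SRB total-protein staining.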

[18] = read-out: Tissue plasminogen activator (tPA), PLAT (gene 5327); assay: BSK_BF4T_tPA: BioMAP Diversity Plus: BF4T Assay for Tissue plasminogen activator (tPA) Biomarker Activity (AID 2284272); conditions: primary human bronchial epithelial cells with fibroblasts
Summary of the method: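 tPA level quantified by ELISA at 24 h post-treatment in bronchial epithelial/dermal fibroblast co-cultures, gain of signal scored against DMSO baseline. Parallel cultures stained with 0.1% SRB (560 nm) to flag overt cytotoxicity.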

[19] = read-out: Plasminogen Activator Inhibitor-1 (PAI1), SERPINE1 (gene 5054); assay: BSK_BF4T_PAI1: BioMAP Diversity Plus: BF4T Assay for Plasminogen Activator Inhibitor-1 (PAI1) Biomarker Activity (AID 2284273); conditions: primary human bronchial epithelial cells with fibroblasts
Summary of the method: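 Co-culture of human bronchial epithelial cells and dermal fibroblasts exposed to compound for 24 h. PAI-1 measured by ELISA; activity fitted in positive direction versus DMSO. Parallel SRB staining assessed overt cytotoxicity.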

[20] = read-out: Matrix Metallopeptidase 3 (MMP3), MMP3 (gene 4314); assay: BSK_BF4T_MMP3: BioMAP Diversity Plus: BF4T Assay for Matrix Metallopeptidase 3 (MMP3) Biomarker Activity (AID 2284271); conditions: primary human bronchial epithelial cells with fibroblasts
Summary of the method: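 Co-culture of human bronchial epithelial cells and dermal fibroblasts dosed 24 h; MMP-3 measured by ELISA, positive-direction fit versus DMSO. Cytotoxicity tracked by SRB total-protein staining (560 nm) in parallel cultures.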

Measured: AC50

OCC(F)(F)C(F)(F)C(F)(F)F
not listed: [19] | [20]
inactive: all other assays above

O=C(CC(=O)C(F)(F)C(F)(F)F)C(F)(F)F
not listed: [20]
inactive: all other assays above

C=CC(F)(F)C(F)(F)C(F)(F)C(F)(F)C(F)(F)C(F)(F)C(F)(F)C(F)(F)F
not listed: [7] | [19] | [20]
inactive: all other assays above

CCCCNc1ccccc1
inactive: [3] | [8] | [12] | [14] | [15] | [16]

O[Si](c1ccccc1)(c1ccccc1)c1ccccc1
active: [3] 20 µM | [8] 8.82 µM | [14] 23.8 µM | [15] 13.9 µM
inactive: [12] | [16]

O=C(O)C(F)(F)C(F)(F)C(F)(F)C(F)(F)F
not listed: [7] | [19] | [20]
inactive: all other assays above

CS(C)(=O)=O
inactive: [3] | [8] | [12] | [14] | [15] | [16]

O=C(O)C(F)(F)C(F)(F)OC(F)(F)F
not listed: [7]
inactive: all other assays above

Nc1ccc([N+](=O)[O-])cc1O
inactive: [3] | [8] | [12] | [14] | [15] | [16]

CCN(CC)c1ccc2c(C)cc(=O)oc2c1
inactive: [3] | [8] | [12] | [14] | [15] | [16]

CCc1ccc(C(c2ccc(CC)cc2)C(Cl)Cl)cc1
active: [3] 31.1 µM | [8] 7.95 µM | [14] 25.7 µM | [15] 8.65 µM
inactive: [12] | [16]

FC(F)(F)C(F)(F)C(F)(F)C(F)(F)C(F)(F)C(F)(F)C(F)(F)C(F)(F)F
not listed: [7] | [19] | [20]
inactive: all other assays above

CCCCOCCOCCOC(=O)CCCCC(=O)OCCOCCOCCCC
inactive: [3] | [8] | [12] | [14] | [15] | [16]

FC(F)(F)C(F)(F)C(F)(F)CI
not listed: [7] | [20]
inactive: all other assays above

COC(=O)CCC(F)(F)C(F)(F)C(F)(F)C(F)(F)F
not listed: [7]
inactive: all other assays above

O=S(=O)(OCCOC(F)(F)F)C(F)(F)F
not listed: [7] | [19] | [20]
inactive: all other assays above
